Results published in PubChem BioAssay.
Activity calls are given as the source filed them.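 The calls were made as follows, unless noted: active = compound that reduces growth-factor-driven endothelial tube area in a mixed cell culture, no cutoff stated; inactive = the rest.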

Columns and labels:
[1] = compounds altering viability of human ES cells (AID 493140; call rule not given here;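 also: cells exposed to compounds for four days before counting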); conditions: human embryonic stem cell survival screen; stronger effect = higher value
[2] = P. berghei load reduction in hepatocytes – cell-based, HepG2, luciferase luminescence, HepG2 viability, primary screen (AID 624349; in the data active = parasite load remaining mostly below about 12%, no sharp cut-off; inactive = mostly above about 10%;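 also: 100% = mean of DMSO negative control wells on the same plate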); conditions: P. berghei liver stage in HepG2, luciferase luminescence, concentration not given here; parasite load remaining: stronger effect = lower value; viability: measured here: HepG2 viability without parasites
[3] = Wnt pathway potentiators raising nuclear beta-catenin – imaging, WNT3A-conditioned medium, mouse C2C12, NPC library, primary screen (AID 1117326; in the data active = nuclear beta-catenin stimulation mostly above about 4.2%, no sharp cut-off; inactive = mostly below about 10%; also: reference of the scale not given here); conditions: stronger effect = higher value
[4] = stimulators of insulin release from INS-1E, primary screen, cell-based, 5 mM glucose, NPC library (AID 1117329;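 active = compound raises insulin release from rat beta cells at 5 mM glucose, no numeric limit stated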; also: reference of the scale not given here); conditions: rat INS-1E insulin secretion, at 10 µM, stronger effect = higher value
[5] = growth inhibition of GSK3B-pretreated HCT116 cells – cell-based, CellTiter-Glo, 0.2 to 20 µM (AID 1117336;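 active = compounds lowering colon cancer cell viability after pretreatment blocking the GSK3B kinase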); conditions: HCT116 viability after GSK3B inhibitor, at 20 µM, stronger effect = higher value
[6] = inhibition of endothelial tube formation, primary screen, imaging, VEGF stimulated, CD31 staining, tube area, NPC library (AID 1117340); conditions: VEGF-stimulated ADSC/ECFC co-culture, at 10 µM, stronger effect = higher value
[7] = GLP1 release stimulators, primary, NCI-H716, NPC library (AID 1117341;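 active = compound raises GLP1 secretion from the human gut endocrine cells, with no numeric limit stated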; also: reference of the scale not given here); conditions: NCI-H716 cells, at 10 µM, stronger effect = higher value
[8] = HCT116 colon cancer cell growth inhibition, primary screen, CellTiter-Glo luminescence, NPC library (AID 1117342;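 active = compounds that lower survival of HCT116 colon cancer cells in the luminescence readout, no numeric limit stated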); conditions: at 20 µM (top of the series)
[9] = reduced SW480 viability measured with CellTiter-Glo, NPC library, primary (AID 1117343;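 active = compounds that lower viability of the colon cancer cells in the luminescence readout, with no numeric limit stated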); conditions: CellTiter-Glo luminescence; at 20 µM (top of the series)
[10] = NPC library primary testing for decreased DLD-1 cell viability via CellTiter-Glo (AID 1117346;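 active = compounds that lower survival of DLD-1 colon cancer cells in the luminescence readout, no cutoff given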); conditions: DLD-1 viability, CellTiter-Glo luminescence; at 20 µM (top of the series)
[11] = viability loss with induced miR-34 in A549 – imaging, A549 dox-inducible miR-34, nuclei and caspase counts, primary screen (AID 1347080;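 active = compounds whose cell count with miR-34 switched on is under 0.7 times the count with it off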); conditions: A549 miR-34 inducible, Hoechst nuclei count, 48 h
[12] = biological target: NAD(+) hydrolase SARM1 (Homo sapiens) (UniProt Q6SZW1); test: blocking NAD cleavage by SARM1 SAM-TIR – cell lysate, NAD-Glo luminescence (AID 1508614;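 active = compound whose remaining NAD level is above about 45 nM, limit read from the data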;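 also: higher remaining NAD means stronger inhibition of SARM1 NADase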); conditions: SAM-TIR HEK293T lysate NADase, at 1 µM, stronger effect = higher value
Sequence of NAD(+) hydrolase SARM1 (Homo sapiens) (Q6SZW1 whole entry, looked up): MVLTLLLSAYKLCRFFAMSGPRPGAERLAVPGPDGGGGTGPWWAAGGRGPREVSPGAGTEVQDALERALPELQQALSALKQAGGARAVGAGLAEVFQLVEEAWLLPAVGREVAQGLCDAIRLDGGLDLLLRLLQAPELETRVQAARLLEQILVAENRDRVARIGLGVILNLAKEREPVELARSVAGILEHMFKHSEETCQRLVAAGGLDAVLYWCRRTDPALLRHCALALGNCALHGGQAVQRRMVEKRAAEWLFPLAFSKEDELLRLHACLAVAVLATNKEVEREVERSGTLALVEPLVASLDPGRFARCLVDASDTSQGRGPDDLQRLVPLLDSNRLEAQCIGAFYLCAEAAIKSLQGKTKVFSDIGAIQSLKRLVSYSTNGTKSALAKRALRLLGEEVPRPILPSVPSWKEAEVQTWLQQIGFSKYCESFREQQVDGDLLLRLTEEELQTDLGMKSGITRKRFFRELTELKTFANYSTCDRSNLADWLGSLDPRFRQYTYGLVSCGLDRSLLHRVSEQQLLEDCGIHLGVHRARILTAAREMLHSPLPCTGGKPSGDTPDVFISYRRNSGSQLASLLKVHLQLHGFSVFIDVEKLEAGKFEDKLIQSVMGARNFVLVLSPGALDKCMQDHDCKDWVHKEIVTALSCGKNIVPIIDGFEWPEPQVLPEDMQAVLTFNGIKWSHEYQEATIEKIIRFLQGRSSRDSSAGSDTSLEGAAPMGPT

[13] = MELAS cybrid and Rieske KO viability enhancers – cell-based, MELAS cybrids, Rieske KO mouse fibroblasts, CellTiter-Glo, primary screen (AID 1508586;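 active = mean z-score across replicates of 1.96 or higher in either the MELAS or the Rieske mutant cell line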;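 also: z relative to plate mean and SD of compound and empty wells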); conditions: low glucose
[14] = measured here: relative caspase fold change +Dox/-Dox
[15] = measured here: total cells with miR-34 induction, stronger effect = lower value
[16] = measured here: total cells without miR-34 induction
[17] = MELAS cybrid survival, CellTiter-Glo 48 h, stronger effect = higher value
[18] = Rieske KO mouse fibroblast survival, CellTiter-Glo 72 h

SMILES	survival [1]	parasite load remaining [2]	viability [2]	nuclear beta-catenin stimulation ([3]; at 10 µM)	nuclear beta-catenin stimulation ([3]; stimulation, at 2 µM)	insulin secretion stimulation [4]	viability decrease [5]	tube area decrease [6]	GLP1 secretion stimulation [7]	inhibition of viability [8]	viability decrease (inhibition) [9]	viability decrease (inhibition) [10]	fold change ([11]; stronger effect = lower value)	fold change [11, 14]	cell count [11, 15]	cell count [11, 16]	remaining NAD [12]	z-score [13, 17]	z-score [13, 18]	fold change ([11]; stronger effect = lower value, cell number ratio, induced over uninduced)
COc1ccc2c(c1OC)CN1CCc3cc4c(cc3C1C2)OCO4 (stereo not given)	0.583 (inactive)	82.7% (inactive)	89.1%	2.2% (inactive)	2.8%	1.5% (inactive)	34.2% (inactive)	1.4% (inactive)	-1% (inactive)	49.3% (inactive)	-5.2% (inactive)	21.3% (inactive)	0.795 (inactive)	1.12	8510	10700				
[N-]=[N+]=CC(=O)OC[C@H](N)C(=O)O				-2.7% (inactive)	-2.4%	-0.2% (inactive)	50.2% (active)	12.9% (inactive)	-1.4% (inactive)	77.9% (active)	104% (active)	57.8% (active)					10 nM (inactive)			
C[C@]12CC[C@@H]3c4ccc(OC(=O)N(CCCl)CCCl)cc4CC[C@H]3[C@@H]1CC[C@@H]2O				-1.2% (inactive)	0.4%	-0.9% (inactive)	18.1% (inactive)	2.8% (inactive)	2.6% (inactive)	-23.1% (inactive)	56.7% (active)	23.4% (inactive)					10 nM (inactive)	-1.9 (inactive)	0.249	
O=[N+]([O-])C(Br)(CO)CO				44.8% (active)	0%	20.2% (active)	-19.2% (inactive)	106% (active)	-0.1% (inactive)	2.9% (inactive)	88.9% (active)	52.2% (active)					51 nM (active)			
CCOc1cc(C=O)ccc1O				-1.6% (inactive)	-0.8%	0.4% (inactive)	5.6% (inactive)	0.8% (inactive)	-3.6% (inactive)	6% (inactive)	6.9% (inactive)	-3% (inactive)					10 nM (inactive)			
CCN[C@@H](C)Cc1cccc(C(F)(F)F)c1				3% (inactive)	2.2%	8.8% (inactive)	-3.65% (inactive)	29.2% (active)	1.3% (inactive)	-3.9% (inactive)	17.9% (inactive)	-6.6% (inactive)						-1.11 (inactive)	0.177	
O=C1OC2(c3cc(Br)c(O)cc3Oc3c2cc(Br)c(O)[c]3[Hg])c2ccccc21 (stereo not given)		65.8% (inactive)	84.8%	57.5% (active)	3.4%	7.2% (inactive)	77.7% (active)	-234% (inactive)	-1.4% (inactive)	52.1% (active)	11.7% (inactive)	38.2% (inactive)		1.08	9490	10700		-0.831 (inactive)	0.0245	0.885 (inactive)
NCc1cccnc1				0.8% (inactive)	1.2%	-1.3% (inactive)	16.9% (inactive)	-11.1% (inactive)	0% (inactive)	-22.4% (active)	1.8% (inactive)	-13.1% (inactive)	0.867 (inactive)	0.915	7820	9010	10 nM (inactive)			
